# Assay outcomes deposited in PubChem BioAssay by several laboratories.
# Pf gametocyte: inhibitors of late stage P. falciparum gametocyte viability; 0.065% of 150,000 active; P. falciparum stage V gametocytes, ATP luminescence, 24 h; inhibition, % at 10.9 µM; AID 743093;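 active = inhibition above the mean plus 3 SD of compounds within the control limits, set per campaign, cut at about 38% in these data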;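 also: 0% = DMSO wells and 100% = medium only without gametocytes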
# Arbovirus inh: antivirals against arbovirus infection. AID 1251. arbovirus infection cell-based antiviral screen. 0.37% of 200,000 active. inhibition, % at 10 µM; in the data active = inhibition above about 30%
# MEKK2wt PB1 HTS: raises or lowers MEK5 binding to wildtype human MEKK2 PB1 domain; Q9Y2U5; bead flow cytometry, Alexa488-MEK5 binding to MEKK2 WT; actives lie on both sides; binding response (% of control), % at 10 µM; 1.1% of 290,000 active; AID 1531; in the data active = binding response below about 67% or above about 130%
# MEKK3 PB1 HTS: raises or lowers MEK5 binding to the human MEKK3 PB1 domain. bead-based flow cytometry, Alexa488-MEK5 binding to MEKK3; actives lie on both sides; 0 = blocked by unlabeled MEK5, 100 = vehicle. AID 1529. binding response (% of control), % at 10 µM. Q99759. 1.4% of 290,000 active;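 active = binding response more than 3 SD above or below the average of its plate-row segment, actives on both sides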;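 also: Alexa488 bead fluorescence after subtracting the streptavidin-only scavenger bead signal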
# Target sequence (Q99759 whole entry, looked up, the tested form may be a part): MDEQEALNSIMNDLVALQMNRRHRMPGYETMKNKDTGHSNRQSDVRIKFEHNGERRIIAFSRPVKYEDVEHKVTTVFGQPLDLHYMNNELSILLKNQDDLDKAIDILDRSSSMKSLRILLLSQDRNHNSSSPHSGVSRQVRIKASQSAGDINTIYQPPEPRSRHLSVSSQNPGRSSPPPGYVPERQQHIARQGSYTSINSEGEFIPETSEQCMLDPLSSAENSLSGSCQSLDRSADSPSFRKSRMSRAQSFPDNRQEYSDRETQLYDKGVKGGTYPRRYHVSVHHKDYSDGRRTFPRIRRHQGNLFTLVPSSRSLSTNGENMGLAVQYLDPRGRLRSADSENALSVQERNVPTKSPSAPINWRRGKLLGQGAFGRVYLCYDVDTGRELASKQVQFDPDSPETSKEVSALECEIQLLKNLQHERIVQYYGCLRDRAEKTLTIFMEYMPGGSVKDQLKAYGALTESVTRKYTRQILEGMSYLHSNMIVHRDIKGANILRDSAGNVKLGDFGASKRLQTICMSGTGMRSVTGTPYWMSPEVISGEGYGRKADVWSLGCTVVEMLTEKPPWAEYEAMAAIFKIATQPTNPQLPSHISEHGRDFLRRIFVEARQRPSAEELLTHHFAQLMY
# MEKK2 mut-MEK5: signal of MEK5 binding to mutant human MEKK2 PB1 domain | bead flow cytometry, Alexa488-MEK5 binding to MEKK2 mutant | percent response, % at 10 µM | 0.35% of 290,000 active | AID 1530; in the data active = percent response above about 24%, passing the limit was not always enough
# MEKK2wt confirm: raises or lowers MEK5 binding to wildtype human MEKK2, retest; shares compounds with MEKK3 PB1 HTS; bead flow cytometry, Alexa488-MEK5 binding to MEKK2 WT; actives lie on both sides; binding response (% of control), % at 10 µM; 2.4% of 5,900 active; in the data active = binding response below about 16% or above about 210%; inactive = in between
# MEKK2mut-MEK5: signal of MEK5 binding to mutant human MEKK2, retest. shares compounds with MEKK3 PB1 HTS. bead flow cytometry, Alexa488-MEK5 binding to MEKK2 mutant. percent response, % at 10 µM. 2% of 5,900 active. AID 1893; in the data active = percent response mostly above about 71%, no sharp cut-off; inactive = mostly below about 38%;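 also: higher means compound restores mutant binding toward wildtype level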
# MEKK3 confirm: confirmation of inhibitors of MEK5 binding to human MEKK3 | shares compounds with MEKK3 PB1 HTS | bead flow cytometry, Alexa488-MEK5 binding to MEKK3; stronger effect = lower value | binding response (% of control), % at 10 µM | 1.8% of 5,900 active;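 active = binding response below 72% of control, or above a set upper limit, though filed actives all read lower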;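 also: 100% = DMSO only wells and 0% = binding blocked by excess unlabeled MEK5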
# An asterisk follows results filed as active; nt = no result given; [ ] = remark or other dose. Hits are enriched below; roughly 2.4% of the tested compounds scored in any of these assays.
SMILES,Pf gametocyte,Arbovirus inh,MEKK2wt PB1 HTS,MEKK3 PB1 HTS,MEKK2 mut-MEK5,MEKK2wt confirm,MEKK2mut-MEK5,MEKK3 confirm
COC(=O)C1CCC(C)(C(=O)Nc2ccccc2)C1(C)C (centres undefined),nt,-6.0,3.0*[inhibitor],3.0*[inhibitor],-20.0,102.0,3.0,100.0
COc1ccc(OC)c(Nc2nc(N(C)c3ccccc3)nc(N)c2[N+](=O)[O-])c1,nt,nt,103.0,105.0,1.0,nt,nt,nt
CCOCCCN(C(=O)Cn1nnc(-c2ccc(C)o2)n1)C(C(=O)NC1CCCC1)c1ccc(C)o1 (centres undefined),nt,nt,100.0,104.0,3.0,nt,nt,nt
CCn1c(C)nc2cc(C(=O)NNC(=S)Nc3ccc(F)cc3)ccc21,-16.0,nt,101.0,103.0,8.0,nt,nt,nt
CCN(CC)CCN(Cc1cc2ccc(C)c(C)c2[nH]c1=O)C(=S)NCc1ccco1,21.7,-17.9,110.0,97.0,2.0,nt,nt,nt
C=C(C)Cn1cnc2cc(C)c(C)cc21,-20.3,4.8,82.0,80.0,-14.0,nt,nt,nt
Oc1ccc2ccccc2c1CN1CCN(C/C=C/c2ccccc2)CC1,-4.0,nt,140.0*,117.0,25.0*,122.0,13.0,104.0
COc1ccc(CCNS(=O)(=O)c2ccc(Br)cc2)cc1OC,-20.3,nt,109.0,106.0,5.0,nt,nt,nt
O=C(CSc1ccccc1Cl)N1CCOCC1,nt,nt,107.0,105.0,8.0,nt,nt,nt
COC(=O)CCC(=O)OC1(C)C(=O)C2=CN(C(CO)CO)C(c3ccc(OC)cc3)=CC2=C(Br)C1=O (centres undefined),nt,nt,91.0,82.0*[inhibitor],-2.0,98.0,-2.0,93.0
CCC(C)NC(=O)Cc1cn(C)c2ccccc12 (centres undefined),nt,3.9,3.0*[inhibitor],3.0*[inhibitor],-14.0,102.0,-12.0,96.0
COC(=O)c1ccc(C(=O)OC)c(NC(=O)CN2CCCCC2)c1,1.2,6.8,102.0,99.0,-2.0,nt,nt,nt
O=c1[nH]ncn2cccc12,nt,3.0,92.0,78.0*[inhibitor],-5.0,99.0,10.0,105.0
CCNc1ccc(Br)cc(C(=O)/C=C/c2c(Cl)cccc2Cl)c1=O,nt,-34.3,47.0*[inhibitor],82.0,2.0,80.0,-11.0,95.0
CCCCCC(=O)Nc1cccc(C2=NOC3(C2)C[C@H](C(N)=O)N(C(=O)COc2ccc(Cl)cc2)C3)c1 (some centres undefined),nt,nt,6.0*[inhibitor],3.0*[inhibitor],-1.0,99.0,-5.0,99.0
CCn1c(C)nc2cc(C(=O)NNC(=S)Nc3ccc(Cl)cc3)ccc21,-27.9,nt,19.0*[inhibitor],25.0*[inhibitor],-13.0,97.0,5.0,101.0
COc1cc(O)c(C(CCN2CCN(c3ccccc3)CC2)c2ccc(N(C)C)cc2)c(OC)c1 (centres undefined),-7.5,nt,151.0*,123.0,9.0,143.0,19.0,104.0
O=[N+]([O-])c1cc(C(F)(F)F)cc([N+](=O)[O-])c1NCCCNc1ccc([N+](=O)[O-])c2cccnc12,20.4,-2.5,102.0,68.0*[inhibitor],0.0,105.0,2.0,101.0
Brc1ccc(-c2nnc3ccc(N4CCN(c5ccccc5)CC4)nn23)cc1,nt,0.8,-1.0*[inhibitor],0.0*[inhibitor],-21.0,98.0,-8.0,101.0
CN(C)N1C(N)=C(C#N)C(c2cccs2)C2=C1CC(C)(C)CC2=O (centres undefined),4.3,1.1,nt,nt,nt,nt,nt,nt
NC(N)=N/N=C/c1ccc(OCc2ccccc2)cc1,nt,-32.1,162.0*[inhibitor],67.0,17.0,154.0,29.0,114.0
O=C(Nc1ccc(Br)cc1)C1CCN(C(=O)c2ccc(F)cc2)CC1,nt,15.0,105.0,150.0*,2.0,98.0,-11.0,96.0
CCN(CC)c1ccc(/C=C2\CCC(/C=C(\C#N)C(=O)Nc3ccccc3F)=C2N2CCOCC2)cc1,13.3,-4.7,nt,nt,nt,nt,nt,nt
O=C(NC1CCCC1)C(c1ccncc1)N(C(=O)c1csnn1)C1CCCC1 (centres undefined),-28.3,1.0,97.0,93.0,-3.0,nt,nt,nt
CCCCCCCCCCn1c2c(c(=N)c3c1CCC3)CCC2,nt,-26.0,140.0*,108.0,10.0,110.0,6.0,96.0
SMILES,Pf gametocyte,Arbovirus inh,MEKK2wt PB1 HTS,MEKK3 PB1 HTS,MEKK2 mut-MEK5,MEKK2wt confirm,MEKK2mut-MEK5,MEKK3 confirm
Cc1ccc2nc(-c3ccccn3)c(NC3CCCC3)n2c1,nt,-26.7,96.0,110.0,-10.0,nt,nt,nt
Cc1ccc(-c2csc(/C(C#N)=C/Nc3ccc4c(c3)OCCO4)n2)cc1,-19.0,-22.8,105.0,113.0,0.0,nt,nt,nt
CSc1ccc(NC(=O)NCCN2CCc3ccccc3C2)cc1,nt,4.9,86.0,49.0*[inhibitor],-20.0,132.0,17.0,107.0
COc1ccccc1CC(NC(C)=O)C(=O)NC1CCN(S(=O)(=O)c2ccccc2)CC1 (centres undefined),nt,nt,104.0,101.0,4.0,nt,nt,nt
C=CCn1c(SCC(=O)NC2CCCC2)nnc1-c1cccnc1,nt,nt,98.0,94.0,-1.0,nt,nt,nt
COCCn1c(Sc2ccccc2)nc2c1c(=O)[nH]c(=O)n2C,8.6,6.1,3.0*[inhibitor],2.0*[inhibitor],-21.0,101.0,3.0,100.0
NC(=O)CSc1nnc(-c2cc3ccccc3o2)n1Cc1ccccc1,-3.2,7.6,119.0,124.0*,9.0,98.0,3.0,104.0
CCN(CC)c1c2c(c(C#N)c3nc4ccccc4n13)CCC2,1.3,-5.6,105.0,69.0*[inhibitor],1.0,103.0,6.0,103.0
COC1CCN(Cc2cn(Cc3ccccc3)nc2-c2cc3ccccc3o2)CC1,4.9,-15.8,140.0*,85.0,24.0,120.0,2.0,98.0
Cn1c(CC(=O)Nc2ccc(F)cc2)c(Sc2ccccc2)c2ccccc21,12.9,1.9,122.0,104.0,54.0*,117.0,5.0,103.0
Cc1nn2cc(-c3ccccc3)nc2[nH]c1=O,nt,5.1,nt,nt,nt,nt,nt,nt
CCOC(=O)c1c(-c2ccccc2)csc1NC(=O)c1nn(CC)cc1Br,11.2,25.3,102.0,106.0,0.0,nt,nt,nt
Cc1ccc(CCN2CC(C(=O)NCCCN3CCCCCC3)CC2=O)cc1 (centres undefined),nt,5.2,138.0*,95.0,21.0,119.0,5.0,100.0
COc1ccc(NC(=O)Cc2c(Sc3ccccc3)c3ccccc3n2C)cc1,10.6,-1.7,113.0,154.0*,1.0,111.0,2.0,105.0
CC(=O)NC1(C(F)(F)F)C(=O)Nc2c1c(=O)[nH]c(=O)n2CCc1ccccc1 (centres undefined),11.9,nt,100.0,99.0,2.0,nt,nt,nt
COc1ccc2c(c1)C=C(C(=O)OCc1cccnc1)CO2,nt,12.8,85.0,82.0,-9.0,nt,nt,nt
CCOc1ccc(NC(=O)CC2C(=O)N(c3ccc(OC)cc3)C(=O)N2CCc2cccs2)cc1 (centres undefined),6.1,4.3,93.0,94.0,0.0,nt,nt,nt
COc1ccc(CCNc2ccc(S(=O)(=O)N3CCCC3)cc2[N+](=O)[O-])cc1,10.8,0.6,107.0,142.0*,-1.0,103.0,-2.0,101.0
COc1cc(C(=O)NCCC(=O)NC(C)CCc2ccccc2)cc(OC)c1OC (centres undefined),nt,nt,105.0,103.0,6.0,nt,nt,nt
O=C1N=NC(=O)N1c1ccccc1,nt,nt,103.0,101.0,7.0,nt,nt,nt
